# According to PMC7862700, “An all-to-all approach to the identification of sequence-specific readers for epigenetic DNA modifications on cytosine”:
# Assays:
# Assay in all cases: DAPPL (digital affinity profiling via proximity ligation, sequencing); 10 mM Tris-HCl pH 7.5, 50 mM NaCl, 1 mM DTT, 4% glycerol, room temperature, 30 min; GST-TFs on glutathione beads, 16-mer random dsDNA library, 0.1% formaldehyde crosslink after washing; high values mean tight binding
# [1] = target: T1, FEV (Homo sapiens, UniProt Q99581 1-238); conditions: protein: recombinant; tags: N-terminal GST; dsDNA, one strand shown
# T1 sequence: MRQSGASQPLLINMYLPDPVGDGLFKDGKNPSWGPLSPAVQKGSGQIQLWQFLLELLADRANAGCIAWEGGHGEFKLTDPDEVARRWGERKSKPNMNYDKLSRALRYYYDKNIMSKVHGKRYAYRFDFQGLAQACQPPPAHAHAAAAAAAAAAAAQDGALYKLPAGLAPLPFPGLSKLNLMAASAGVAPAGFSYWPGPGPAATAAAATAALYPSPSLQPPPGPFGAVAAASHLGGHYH
# Procedure, shortened: (§1)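 Human transcription factors fused to GST were expressed in yeast, captured on glutathione beads, given DNA barcodes and pooled with a GST-only negative control. Pools were incubated with 200 nmole of a 16-mer random double-stranded DNA library in Tris/NaCl/DTT/glycerol buffer at room temperature for 30 min. They were then washed, crosslinked with 0.1% formaldehyde, proximity-ligated (BsaI/T4 ligase, 1 h, 37 °C), PCR-amplified and sequenced on an Illumina NextSeq500. Binding signal is each 6-mer's read frequency for a factor divided by its frequency for the GST control.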
# [2] = target: ETV5 (Homo sapiens, UniProt P41161 1-510); conditions: protein: recombinant; tags: N-terminal GST; dsDNA, one strand shown
# Procedure, shortened: as §1
# [3] = target: HSF1 (Homo sapiens, UniProt Q00613 1-529); conditions: protein: recombinant; tags: N-terminal GST; chain copies: 3; dsDNA, one strand shown
# Procedure, shortened: as §1
# [4] = target: T2, SPIC (Homo sapiens, UniProt Q8N5J4 1-248); conditions: protein: recombinant; tags: N-terminal GST; dsDNA, one strand shown
# T2 sequence: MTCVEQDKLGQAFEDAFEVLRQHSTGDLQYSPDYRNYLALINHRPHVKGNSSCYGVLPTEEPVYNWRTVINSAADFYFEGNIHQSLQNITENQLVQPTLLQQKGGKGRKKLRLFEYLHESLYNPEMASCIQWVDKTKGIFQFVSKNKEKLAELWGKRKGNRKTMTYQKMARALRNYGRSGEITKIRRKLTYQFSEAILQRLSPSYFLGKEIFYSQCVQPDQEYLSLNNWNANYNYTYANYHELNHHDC
# Procedure, shortened: as §1
# [5] = target: ELF4 (Homo sapiens, UniProt Q99607 1-663); conditions: protein: recombinant; tags: N-terminal GST; dsDNA, one strand shown
# Procedure, shortened: as §1
# [6] = target: T3, ELK4 (Homo sapiens, UniProt P28324-2 1-405); conditions: protein: recombinant; tags: N-terminal GST; dsDNA, one strand shown
# T3 sequence: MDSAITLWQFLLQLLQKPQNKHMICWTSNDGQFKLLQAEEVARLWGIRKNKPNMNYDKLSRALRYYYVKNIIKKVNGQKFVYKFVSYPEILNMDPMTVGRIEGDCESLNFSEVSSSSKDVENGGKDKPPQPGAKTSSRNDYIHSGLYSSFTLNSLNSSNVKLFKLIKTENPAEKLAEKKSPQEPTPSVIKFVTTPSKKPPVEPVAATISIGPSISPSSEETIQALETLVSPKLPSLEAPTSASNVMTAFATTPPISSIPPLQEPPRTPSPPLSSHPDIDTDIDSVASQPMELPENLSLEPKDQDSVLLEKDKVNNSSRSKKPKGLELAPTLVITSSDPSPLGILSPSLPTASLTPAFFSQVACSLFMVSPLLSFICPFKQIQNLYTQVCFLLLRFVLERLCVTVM
# Procedure, shortened: as §1
# [7] = target: T4, ETV2 (Homo sapiens, UniProt O00321 1-342); conditions: protein: recombinant; tags: N-terminal GST; dsDNA, one strand shown
# T4 sequence: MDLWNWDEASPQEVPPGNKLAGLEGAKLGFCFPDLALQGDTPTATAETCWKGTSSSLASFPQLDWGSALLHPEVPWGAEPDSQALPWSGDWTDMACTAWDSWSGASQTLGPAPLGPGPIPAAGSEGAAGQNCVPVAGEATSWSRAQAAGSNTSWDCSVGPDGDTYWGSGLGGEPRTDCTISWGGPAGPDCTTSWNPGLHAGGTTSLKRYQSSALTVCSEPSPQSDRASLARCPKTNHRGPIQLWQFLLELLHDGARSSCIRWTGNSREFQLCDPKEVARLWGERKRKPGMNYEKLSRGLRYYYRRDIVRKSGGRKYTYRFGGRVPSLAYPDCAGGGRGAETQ
# Procedure, shortened: as §1
# [8] = target: T5, ELF3 (Homo sapiens, UniProt P78545 1-371); conditions: protein: recombinant; tags: N-terminal GST; dsDNA, one strand shown
# T5 sequence: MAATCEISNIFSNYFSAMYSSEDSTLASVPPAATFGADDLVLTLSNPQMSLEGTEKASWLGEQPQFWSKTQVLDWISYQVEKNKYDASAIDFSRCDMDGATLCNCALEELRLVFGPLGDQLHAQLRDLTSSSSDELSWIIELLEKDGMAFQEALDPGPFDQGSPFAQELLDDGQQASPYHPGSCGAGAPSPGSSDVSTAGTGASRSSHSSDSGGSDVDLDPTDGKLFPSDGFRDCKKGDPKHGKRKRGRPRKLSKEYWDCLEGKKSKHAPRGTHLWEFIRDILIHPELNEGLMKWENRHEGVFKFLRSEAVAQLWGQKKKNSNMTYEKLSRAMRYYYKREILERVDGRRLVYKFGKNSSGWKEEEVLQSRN
# Procedure, shortened: as §1
# [9] = target: CRX (Homo sapiens, UniProt O43186 1-299); conditions: protein: recombinant; tags: N-terminal GST; dsDNA, one strand shown
# Procedure, shortened: as §1
# [10] = target: ETV1 (Homo sapiens, UniProt P50549 1-477); conditions: protein: recombinant; tags: N-terminal GST; dsDNA, one strand shown
# Procedure, shortened: as §1
# [11] = target: T6, ERF (Homo sapiens, UniProt P50548 1-548); conditions: protein: recombinant; tags: N-terminal GST; dsDNA, one strand shown
# T6 sequence: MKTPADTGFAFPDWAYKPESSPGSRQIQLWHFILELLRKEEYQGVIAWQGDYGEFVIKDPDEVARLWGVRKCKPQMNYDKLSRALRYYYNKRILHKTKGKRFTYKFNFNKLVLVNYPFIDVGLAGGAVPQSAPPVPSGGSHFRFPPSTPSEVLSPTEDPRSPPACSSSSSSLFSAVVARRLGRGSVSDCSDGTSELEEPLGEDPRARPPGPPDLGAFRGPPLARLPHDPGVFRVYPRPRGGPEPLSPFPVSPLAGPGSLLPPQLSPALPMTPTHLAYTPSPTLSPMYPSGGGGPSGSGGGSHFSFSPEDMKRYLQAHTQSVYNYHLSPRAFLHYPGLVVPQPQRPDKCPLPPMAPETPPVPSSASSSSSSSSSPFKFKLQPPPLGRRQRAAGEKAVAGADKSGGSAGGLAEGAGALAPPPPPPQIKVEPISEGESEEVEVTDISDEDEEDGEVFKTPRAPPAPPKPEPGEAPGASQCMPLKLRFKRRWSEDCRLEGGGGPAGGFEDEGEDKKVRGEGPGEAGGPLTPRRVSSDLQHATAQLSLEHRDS
# Procedure, shortened: as §1
# [12] = target: T7, ETV3L (Homo sapiens, UniProt Q6ZN32 1-361); conditions: protein: recombinant; tags: N-terminal GST; dsDNA, one strand shown
# T7 sequence: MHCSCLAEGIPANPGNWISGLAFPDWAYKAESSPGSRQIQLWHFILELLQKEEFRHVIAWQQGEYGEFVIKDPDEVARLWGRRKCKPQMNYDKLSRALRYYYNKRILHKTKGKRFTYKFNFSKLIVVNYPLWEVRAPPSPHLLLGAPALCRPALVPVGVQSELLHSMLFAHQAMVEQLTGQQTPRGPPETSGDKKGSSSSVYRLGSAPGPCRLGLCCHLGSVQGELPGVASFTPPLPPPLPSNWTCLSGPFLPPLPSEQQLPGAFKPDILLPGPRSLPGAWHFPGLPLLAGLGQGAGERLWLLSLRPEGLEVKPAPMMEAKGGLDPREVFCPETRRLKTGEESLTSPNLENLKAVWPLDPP
# Procedure, shortened: as §1
# [13] = target: T8, ETS2 (Homo sapiens, UniProt P15036 1-469); conditions: protein: recombinant; tags: N-terminal GST; dsDNA, one strand shown
# T8 sequence: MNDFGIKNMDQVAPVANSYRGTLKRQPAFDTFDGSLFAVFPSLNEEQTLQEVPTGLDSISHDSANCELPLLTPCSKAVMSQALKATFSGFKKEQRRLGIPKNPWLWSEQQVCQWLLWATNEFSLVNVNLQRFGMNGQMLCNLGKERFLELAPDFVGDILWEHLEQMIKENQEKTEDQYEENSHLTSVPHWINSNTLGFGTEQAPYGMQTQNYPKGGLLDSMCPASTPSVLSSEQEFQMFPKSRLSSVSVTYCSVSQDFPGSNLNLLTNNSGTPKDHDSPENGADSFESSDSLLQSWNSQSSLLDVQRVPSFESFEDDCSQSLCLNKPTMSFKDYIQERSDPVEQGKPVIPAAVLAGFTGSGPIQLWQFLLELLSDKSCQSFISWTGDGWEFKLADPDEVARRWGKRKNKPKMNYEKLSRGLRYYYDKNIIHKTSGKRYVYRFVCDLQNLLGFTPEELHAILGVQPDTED
# Procedure, shortened: as §1
# [14] = target: T9, SPDEF (Homo sapiens, UniProt O95238 1-335); conditions: protein: recombinant; tags: N-terminal GST; dsDNA, one strand shown
# T9 sequence: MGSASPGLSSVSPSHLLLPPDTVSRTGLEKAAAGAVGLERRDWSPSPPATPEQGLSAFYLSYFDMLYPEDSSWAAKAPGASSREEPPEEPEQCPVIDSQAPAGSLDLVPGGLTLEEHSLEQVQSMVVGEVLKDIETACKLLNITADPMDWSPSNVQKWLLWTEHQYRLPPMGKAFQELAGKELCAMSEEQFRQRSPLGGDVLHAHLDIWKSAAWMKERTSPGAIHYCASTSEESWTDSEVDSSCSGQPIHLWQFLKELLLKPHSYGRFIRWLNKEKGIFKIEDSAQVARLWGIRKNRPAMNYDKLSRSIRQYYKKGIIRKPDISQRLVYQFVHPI
# Procedure, shortened: as §1
# [15] = target: T10, ETV7 (Homo sapiens, UniProt Q9Y603 1-341); conditions: protein: recombinant; tags: N-terminal GST; dsDNA, one strand shown
# T10 sequence: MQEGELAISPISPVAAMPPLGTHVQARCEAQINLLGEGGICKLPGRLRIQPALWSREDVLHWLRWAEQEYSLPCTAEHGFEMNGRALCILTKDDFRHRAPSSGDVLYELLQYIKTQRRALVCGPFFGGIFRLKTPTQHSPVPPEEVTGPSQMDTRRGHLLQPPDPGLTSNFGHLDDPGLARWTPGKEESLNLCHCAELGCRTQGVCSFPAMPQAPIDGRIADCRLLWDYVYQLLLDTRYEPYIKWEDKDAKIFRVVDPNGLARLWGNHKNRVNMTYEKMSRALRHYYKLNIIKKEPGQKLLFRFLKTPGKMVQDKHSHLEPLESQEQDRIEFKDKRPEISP
# Procedure, shortened: as §1
# [16] = target: T11, ELF5 (Homo sapiens, UniProt Q9UKW6-2 1-255); conditions: protein: recombinant; tags: N-terminal GST; dsDNA, one strand shown
# T11 sequence: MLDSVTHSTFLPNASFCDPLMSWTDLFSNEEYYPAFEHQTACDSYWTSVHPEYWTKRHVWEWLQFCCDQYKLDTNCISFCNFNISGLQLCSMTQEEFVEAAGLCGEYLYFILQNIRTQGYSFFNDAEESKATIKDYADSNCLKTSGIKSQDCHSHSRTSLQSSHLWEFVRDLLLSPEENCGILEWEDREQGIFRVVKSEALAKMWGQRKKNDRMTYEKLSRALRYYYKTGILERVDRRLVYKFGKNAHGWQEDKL
# Procedure, shortened: as §1
# [17] = target: T12, ETV3 (Homo sapiens, UniProt P41162-2 1-143); conditions: protein: recombinant; tags: N-terminal GST; dsDNA, one strand shown
# T12 sequence: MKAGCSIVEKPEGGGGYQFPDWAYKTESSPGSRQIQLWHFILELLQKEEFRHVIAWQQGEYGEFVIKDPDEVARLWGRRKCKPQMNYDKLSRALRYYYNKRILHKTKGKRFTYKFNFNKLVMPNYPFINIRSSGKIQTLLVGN
# Procedure, shortened: as §1
# [18] = target: ETV6 (Homo sapiens, UniProt P41212 1-452); conditions: protein: recombinant; tags: N-terminal GST; dsDNA, one strand shown
# Procedure, shortened: as §1
# Sequence of ELF4 (Q99607 whole entry): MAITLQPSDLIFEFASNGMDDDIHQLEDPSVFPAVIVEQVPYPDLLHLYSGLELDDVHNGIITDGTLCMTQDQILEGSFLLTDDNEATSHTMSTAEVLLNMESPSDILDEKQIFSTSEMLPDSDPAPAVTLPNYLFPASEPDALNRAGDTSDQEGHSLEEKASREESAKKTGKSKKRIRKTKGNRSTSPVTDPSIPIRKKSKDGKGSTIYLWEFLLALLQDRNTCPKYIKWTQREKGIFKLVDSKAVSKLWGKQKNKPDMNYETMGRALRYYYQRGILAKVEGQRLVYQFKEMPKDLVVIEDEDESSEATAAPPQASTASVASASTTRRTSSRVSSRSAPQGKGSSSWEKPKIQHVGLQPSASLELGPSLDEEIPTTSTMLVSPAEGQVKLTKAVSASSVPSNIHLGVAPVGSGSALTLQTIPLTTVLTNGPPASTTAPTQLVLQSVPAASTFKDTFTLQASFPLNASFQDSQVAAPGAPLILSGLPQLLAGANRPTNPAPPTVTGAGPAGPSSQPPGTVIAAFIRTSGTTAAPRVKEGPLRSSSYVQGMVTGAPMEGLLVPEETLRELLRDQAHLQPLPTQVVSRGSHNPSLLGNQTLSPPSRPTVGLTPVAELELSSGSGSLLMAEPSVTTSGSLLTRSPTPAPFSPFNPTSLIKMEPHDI
# Sequence of ETV6 (P41212 whole entry): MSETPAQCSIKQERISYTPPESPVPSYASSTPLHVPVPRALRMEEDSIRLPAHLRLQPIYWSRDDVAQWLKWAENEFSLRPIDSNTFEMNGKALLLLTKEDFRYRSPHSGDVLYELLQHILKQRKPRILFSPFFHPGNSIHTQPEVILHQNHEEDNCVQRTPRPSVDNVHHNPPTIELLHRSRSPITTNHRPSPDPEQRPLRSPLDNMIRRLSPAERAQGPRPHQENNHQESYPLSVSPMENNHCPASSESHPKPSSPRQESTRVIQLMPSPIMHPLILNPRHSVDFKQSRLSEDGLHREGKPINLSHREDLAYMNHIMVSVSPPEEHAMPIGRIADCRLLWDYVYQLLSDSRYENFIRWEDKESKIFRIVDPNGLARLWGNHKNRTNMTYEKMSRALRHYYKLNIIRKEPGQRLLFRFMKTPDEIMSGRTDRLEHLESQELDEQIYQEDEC
# Sequence of HSF1 (Q00613 whole entry): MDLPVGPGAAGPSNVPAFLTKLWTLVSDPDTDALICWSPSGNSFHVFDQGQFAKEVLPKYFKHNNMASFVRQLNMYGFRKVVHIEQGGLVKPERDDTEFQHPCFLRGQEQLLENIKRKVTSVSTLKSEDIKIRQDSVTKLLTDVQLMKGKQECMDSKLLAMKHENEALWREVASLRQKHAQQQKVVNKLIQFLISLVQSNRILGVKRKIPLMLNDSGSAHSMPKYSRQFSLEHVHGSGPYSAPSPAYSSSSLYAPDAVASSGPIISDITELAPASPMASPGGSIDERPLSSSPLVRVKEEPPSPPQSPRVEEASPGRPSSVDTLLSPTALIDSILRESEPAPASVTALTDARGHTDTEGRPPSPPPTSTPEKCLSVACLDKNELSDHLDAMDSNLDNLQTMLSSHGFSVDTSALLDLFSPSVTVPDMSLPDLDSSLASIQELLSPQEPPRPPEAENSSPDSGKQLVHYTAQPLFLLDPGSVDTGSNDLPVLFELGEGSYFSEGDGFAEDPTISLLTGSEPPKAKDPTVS
# Sequence of CRX (O43186 whole entry): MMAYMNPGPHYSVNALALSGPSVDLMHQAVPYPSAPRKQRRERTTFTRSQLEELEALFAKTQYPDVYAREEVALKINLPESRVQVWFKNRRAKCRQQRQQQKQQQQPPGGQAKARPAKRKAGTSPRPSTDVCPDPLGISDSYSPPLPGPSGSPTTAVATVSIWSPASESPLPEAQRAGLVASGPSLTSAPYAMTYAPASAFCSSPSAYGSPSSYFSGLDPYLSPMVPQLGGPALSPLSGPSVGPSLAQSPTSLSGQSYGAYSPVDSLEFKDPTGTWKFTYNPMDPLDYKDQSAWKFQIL
# Sequence of ETV5 (P41161 whole entry): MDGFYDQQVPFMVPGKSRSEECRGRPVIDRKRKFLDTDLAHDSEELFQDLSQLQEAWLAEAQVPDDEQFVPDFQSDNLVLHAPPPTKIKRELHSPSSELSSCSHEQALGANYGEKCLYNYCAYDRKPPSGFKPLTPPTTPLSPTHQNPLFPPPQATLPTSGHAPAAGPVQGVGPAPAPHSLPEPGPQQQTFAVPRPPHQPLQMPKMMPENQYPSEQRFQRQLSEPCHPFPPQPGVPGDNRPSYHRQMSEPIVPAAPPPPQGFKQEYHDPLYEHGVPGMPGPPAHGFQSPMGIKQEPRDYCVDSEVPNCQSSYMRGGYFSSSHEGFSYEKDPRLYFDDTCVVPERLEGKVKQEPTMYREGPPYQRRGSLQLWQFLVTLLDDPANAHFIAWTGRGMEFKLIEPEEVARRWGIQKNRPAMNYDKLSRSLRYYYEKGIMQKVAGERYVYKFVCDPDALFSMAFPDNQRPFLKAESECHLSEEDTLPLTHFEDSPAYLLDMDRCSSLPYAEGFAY
# Sequence of ETV1 (P50549 whole entry): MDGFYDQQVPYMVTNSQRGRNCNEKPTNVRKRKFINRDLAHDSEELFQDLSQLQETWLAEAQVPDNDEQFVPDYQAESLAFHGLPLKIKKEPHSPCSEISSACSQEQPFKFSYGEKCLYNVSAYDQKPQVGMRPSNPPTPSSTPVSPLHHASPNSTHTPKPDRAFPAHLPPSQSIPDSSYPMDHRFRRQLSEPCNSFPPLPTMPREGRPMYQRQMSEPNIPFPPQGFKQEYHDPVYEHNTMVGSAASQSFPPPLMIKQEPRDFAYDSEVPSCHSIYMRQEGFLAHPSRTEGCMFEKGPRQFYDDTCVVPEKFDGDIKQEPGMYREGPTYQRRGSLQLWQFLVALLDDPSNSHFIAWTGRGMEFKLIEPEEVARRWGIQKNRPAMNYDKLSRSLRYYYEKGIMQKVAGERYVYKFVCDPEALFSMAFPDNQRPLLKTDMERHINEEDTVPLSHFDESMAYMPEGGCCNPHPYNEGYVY
sequence,measurement,setting,value
TCTGAA,binding signal,[1],"1.21 fold enrichment (6-mer frequency, TF over GST control)"
same,binding signal,[2],"1.09 fold enrichment (6-mer frequency, TF over GST control)"
same,binding signal,[3],"1.23 fold enrichment (6-mer frequency, TF over GST control)"
same,binding signal,[4],"1.2 fold enrichment (6-mer frequency, TF over GST control)"
same,binding signal,[5],"1.2 fold enrichment (6-mer frequency, TF over GST control)"
same,binding signal,[6],"1.14 fold enrichment (6-mer frequency, TF over GST control)"
same,binding signal,[7],"1.17 fold enrichment (6-mer frequency, TF over GST control)"
same,binding signal,[8],"1.18 fold enrichment (6-mer frequency, TF over GST control)"
same,binding signal,[9],"1.21 fold enrichment (6-mer frequency, TF over GST control)"
same,binding signal,[10],"1.21 fold enrichment (6-mer frequency, TF over GST control)"
same,binding signal,[11],"1.27 fold enrichment (6-mer frequency, TF over GST control)"
same,binding signal,[12],"1.15 fold enrichment (6-mer frequency, TF over GST control)"
same,binding signal,[13],"1.27 fold enrichment (6-mer frequency, TF over GST control)"
same,binding signal,[14],"1.23 fold enrichment (6-mer frequency, TF over GST control)"
same,binding signal,[15],"1.07 fold enrichment (6-mer frequency, TF over GST control)"
same,binding signal,[16],"1.07 fold enrichment (6-mer frequency, TF over GST control)"
same,binding signal,[17],"1.09 fold enrichment (6-mer frequency, TF over GST control)"
same,binding signal,[18],"1.16 fold enrichment (6-mer frequency, TF over GST control)"
